Data: PubChem BioAssay
Unmarked numbers belong to inactive results. The rule behind the calls is not given here.

The compounds below were run against Pantothenate synthetase (Mycobacterium tuberculosis (strain ATCC 25618 / H37Rv)) (UniProt P9WIL5) (assay: Coupled enzyme confirmation of inhibitors against recombinant Mtb PanC (AID 375;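 note: 0% = full reaction with vehicle and 100% = no enzyme background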)). Conditions: coupled enzyme assay; at 10 µM, active compounds read high.
Sequence of Pantothenate synthetase (Mycobacterium tuberculosis (strain ATCC 25618 / H37Rv)) (P9WIL5 whole entry, looked up): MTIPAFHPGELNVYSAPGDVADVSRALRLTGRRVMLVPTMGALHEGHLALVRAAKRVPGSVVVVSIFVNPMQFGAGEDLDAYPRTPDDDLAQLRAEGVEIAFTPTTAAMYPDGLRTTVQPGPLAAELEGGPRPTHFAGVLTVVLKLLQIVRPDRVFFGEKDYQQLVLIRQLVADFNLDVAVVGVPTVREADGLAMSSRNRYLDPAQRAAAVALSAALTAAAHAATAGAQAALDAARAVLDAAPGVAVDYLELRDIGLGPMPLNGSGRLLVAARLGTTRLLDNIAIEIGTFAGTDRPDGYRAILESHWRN

Q: With `CC[C@]1(O)C[C@@H]2CN(CCc3c([nH]c4ccccc34)[C@@](C(=O)OC)(c3cc4c(cc3OC)N(C)[C@H]3[C@@](O)(C(=O)OC)[C@H](OC(C)=O)[C@]5(CC)C=CCN6CC[C@]43[C@@H]65)C2)C1` as the compound, how does the inhibition read?
A: 0%

Q: `Cc1ccc(C(c2sc3nc(C)nn3c2O)N2CC(C)OC(C)C2)cc1` (stereo not given) was tested. Which inhibition did it give?
A: 0%

Q: How did the inhibition turn out when `COC(=O)c1ccc(NC(=O)Cn2nnc3ccccc32)cc1` was run?
A: 0%

Q: How did the inhibition turn out when `CCn1c(=O)cc(SCC(=O)Nc2cccnc2)c2ccccc21` was run?
A: 0%

Q: Which inhibition does the source give for `O=C(Nc1cccc(F)c1)C1C2C=CC3(CN(CCCN4CCOCC4)C(=O)C13)O2` (stereo not given) here?
A: 0%

Q: `O=C(Nc1cccc(F)c1)N1CC=C(n2c(=O)[nH]c3ccccc32)CC1` was tested. Which inhibition did it give?
A: 5%

Q: For `COc1ccc(-c2ccc(-c3noc(-c4cccs4)n3)c(OC)n2)cc1`, which inhibition is on record?
A: 0%

Q: Which inhibition does the source give for `Cc1ncc([N+](=O)[O-])n1CCO` here?
A: 1%

Q: How did the inhibition turn out when `O=C(CCCn1c(=O)c2sccc2n(CC(=O)NCc2ccco2)c1=O)NCc1ccco1` was run?
A: 0%

Q: For `O=c1sc(Nc2ccccc2)nc2ccsc12`, which inhibition is on record?
A: 0%

Q: `CCc1nn2c(=O)cc(CSc3nc4sc5c(c4c(=O)n3C)CCCC5)nc2s1` was tested. Which inhibition did it give?
A: 0%

Q: Which inhibition does the source give for `Cc1ccccc1CS(=O)(=O)Cc1ccc(C(=O)NCCCN2CCOCC2)o1` here?
A: 0%

Q: How did the inhibition turn out when `CCOc1cc(C2C(C(=O)c3ccccc3)=C(C(=O)OC)Nc3nnnn32)ccc1O` (stereo not given) was run?
A: 0%

Q: How did the inhibition turn out when `CCOC(=O)c1nnc2ccnn2c1N` was run?
A: 0%

Q: With `CCC12CN3CC(CC)(CN(C1)C3c1ccc(OC(C)C)cc1)C2=O` (stereo not given) as the compound, how does the inhibition read?
A: 9%

Q: How did the inhibition turn out when `CCC1CCCCN1c1nc(-c2ccncc2)nc2ccccc12` (stereo not given) was run?
A: 1%

Q: For `CCCn1c(NCc2ccc3c(c2)OCO3)nc2ccccc21`, which inhibition is on record?
A: 0%

Q: For `O=C(O)CCc1ccc(-c2cccs2)o1`, which inhibition is on record?
A: 6%

Q: How did the inhibition turn out when `CCC1c2ccc(C)n2CCN1C(=O)Nc1ccccc1OC` (stereo not given) was run?
A: 9%

Q: Which inhibition does the source give for `CC(C)CNC(=O)C1C2C=CC(C2)C1C(=O)O` (stereo not given) here?
A: 7%

Q: `COc1ccccc1C1c2c(oc3ccc(Cl)cc3c2=O)C(=O)N1c1cc(C)on1` (stereo not given) was tested. Which inhibition did it give?
A: 0%

Q: With `Cc1ccc(S(=O)(=O)N2CCN(C(=O)N3CCOCC3)C2c2ccc(N(C)C)cc2)cc1` (stereo not given) as the compound, how does the inhibition read?
A: 0%

Q: For `N#Cc1c(NCc2ccccc2)ccnc1NCc1cccnc1`, which inhibition is on record?
A: 0%

Q: `COc1ccc(S(=O)(=O)C(C#N)c2nc3ccccc3nc2N2CCCC(C)C2)cc1` (stereo not given) was tested. Which inhibition did it give?
A: 0%

Q: With `O=C(CNS(=O)(=O)c1ccc(Br)s1)N1CCCC1` as the compound, how does the inhibition read?
A: 0%

Q: Which inhibition does the source give for `O=C(c1ccc(Br)o1)N(Cc1ccccc1)c1ccccn1` here?
A: 3%

Q: `COc1cc2[nH]c(=O)c(C(=O)NCCCN3CCCCC3)c(O)c2cc1OC` was tested. Which inhibition did it give?
A: 3%

Q: Which inhibition does the source give for `CN(C)CC(O)COc1ccc(-c2ccc(C#N)cc2)cc1` (stereo not given) here?
A: 3%

Q: `Cc1[nH]c2ccccc2c(=O)c1CN1CCCCC1` was tested. Which inhibition did it give?
A: 0%

Q: For `Cc1ccccc1S(=O)(=O)Cc1ccc(C(=O)NCc2cccnc2)o1`, which inhibition is on record?
A: 0%

Q: `Cc1ccc(CNC(=O)COC(=O)c2c(C)noc2C)cc1` was tested. Which inhibition did it give?
A: 0%

Q: Which inhibition does the source give for `Cc1coc2cc3oc(=O)c4c(c3cc12)CCC4` here?
A: 11%

Q: How did the inhibition turn out when `O=C(Nc1cccc2ccccc12)N1CCOCC1` was run?
A: 0%

Q: Which inhibition does the source give for `CSc1nc(N2CCOCC2)c2ccccc2n1` here?
A: 0%

Q: How did the inhibition turn out when `COCCCNC(=O)c1c(N)n(-c2cccc(S(N)(=O)=O)c2)c2nc3ccccc3nc12` was run?
A: 2%

Q: With `COC(=O)c1[nH]c2ccc(C)cc2c1NC(=O)CN1CCN(C(=O)c2ccccc2)CC1` as the compound, how does the inhibition read?
A: 4%

Q: How did the inhibition turn out when `Cc1cc(NC(=O)c2ccc3nc(-c4ccccc4)c(-c4ccccc4)nc3c2)no1` was run?
A: 0%

Q: For `COC(=O)C1=CN(C(C)C)C=C(C(=O)OC)C1c1cc2c(cc1Br)OCO2`, which inhibition is on record?
A: 0%

Q: How did the inhibition turn out when `Cc1ccc2nc(NC(=O)C3CCCN(S(=O)(=O)c4cccc5nonc45)C3)sc2c1` (stereo not given) was run?
A: 1%

Q: `COc1ccc(CCn2c(NCCCN3CCOCC3)nc3c2c(=O)[nH]c(=O)n3C)cc1` was tested. Which inhibition did it give?
A: 0%
